Laboratory results: PubChem BioAssay (NCATS)
Inconclusive results are not listed. Activity calls are given as the source filed them. The call rests on the fitted dose curve; in most records, active means well fitted cell-killing curve with a large enough effect; inconclusive means small, poorly fitted or top-dose-only effect, or effect the other way; inactive means flat fitted curve, though single readings scatter.

Tests used:
Experiment in all cases: Primary qHTS to identify gynecologic anti-cancer compounds using libraries of approved drugs and bioactive compounds (AID 1345084); further: nearly all actives have a fitted effect of over 55% in size
C33A = conditions: Gynecologic cancer cell panel viability, ATPlite luminescence, 48 h; series mostly up to 57.5 µM
Procedure, shortened: (§1)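 Cytotoxicity screen measuring ATP content by luciferase luminescence. Each compound is applied at five concentrations for 48 h at 37 C with 5% CO2.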

CAOV3 = conditions: Gynecologic cancer cell panel viability, ATPlite luminescence, 48 h; series mostly up to 57.5 µM
Procedure, shortened: as §1

CASKI = conditions: Gynecologic cancer cell panel viability, ATPlite luminescence, 48 h; series mostly up to 57.5 µM
Procedure, shortened: as §1

Es-2 = conditions: Gynecologic cancer cell panel viability, ATPlite luminescence, 48 h; series mostly up to 57.5 µM
Procedure, shortened: as §1

HeLa = conditions: Gynecologic cancer cell panel viability, ATPlite luminescence, 48 h; series mostly up to 57.5 µM
Procedure, shortened: as §1

Hek293T = conditions: Gynecologic cancer cell panel viability, ATPlite luminescence, 48 h, control line for the selectivity index; series mostly up to 57.5 µM
Procedure, shortened: as §1

JEG-3 = conditions: Gynecologic cancer cell panel viability, ATPlite luminescence, 48 h; series mostly up to 57.5 µM
Procedure, shortened: as §1

OV90 = conditions: Gynecologic cancer cell panel viability, ATPlite luminescence, 48 h; series mostly up to 57.5 µM
Procedure, shortened: as §1

PA-1 = conditions: Gynecologic cancer cell panel viability, ATPlite luminescence, 48 h; series mostly up to 57.5 µM
Procedure, shortened: as §1

SKOV3 = conditions: Gynecologic cancer cell panel viability, ATPlite luminescence, 48 h; series mostly up to 57.5 µM
Procedure, shortened: as §1

Tov-21-G = conditions: Gynecologic cancer cell panel viability, ATPlite luminescence, 48 h; series mostly up to 57.5 µM
Procedure, shortened: as §1

Tov112D = conditions: Gynecologic cancer cell panel viability, ATPlite luminescence, 48 h; series mostly up to 57.5 µM
Procedure, shortened: as §1
On the % scale 0 is the no-effect control and ±100 the full control effect.

C=CCC1=C[C@]2(OC)[C@H](C)[C@@H](c3ccc4c(c3)OCO4)O[C@]2(OC)CC1=O
inactive: Potency (C33A) | Potency (CAOV3) | Potency (CASKI) | Potency (Es-2) | Potency (HeLa) | Potency (Hek293T) | Potency (JEG-3) | Potency (OV90) | Potency (PA-1) | Potency (SKOV3) | Potency (Tov-21-G) | Potency (Tov112D)

CC(C)=CCc1cc2c(cc1O)OC[C@H]1c3ccc(O)cc3O[C@@H]21
inactive: Potency (C33A) | Potency (CAOV3) | Potency (CASKI) | Potency (Es-2) | Potency (HeLa) | Potency (Hek293T) | Potency (JEG-3) | Potency (OV90) | Potency (PA-1) | Potency (SKOV3) | Potency (Tov-21-G) | Potency (Tov112D)

C=CCc1ccc(OC(C)Cc2ccc(OC)c(OC)c2)c(OC)c1 (stereo unspecified)
inactive: Potency (C33A) | Potency (CAOV3) | Potency (CASKI) | Potency (Es-2) | Potency (HeLa) | Potency (Hek293T) | Potency (JEG-3) | Potency (OV90) | Potency (PA-1) | Potency (SKOV3) | Potency (Tov-21-G) | Potency (Tov112D)

O=C(Nc1ccccc1)N1CCC(Cc2cnc3ccccc3c2)CC1
inactive: Potency (C33A) | Potency (CAOV3) | Potency (CASKI) | Potency (Es-2) | Potency (HeLa) | Potency (Hek293T) | Potency (JEG-3) | Potency (OV90) | Potency (PA-1) | Potency (SKOV3) | Potency (Tov-21-G) | Potency (Tov112D)

C=C(CCC1C(C)(O)CCC2C(C)(C)C(O)CCC12C)C(O)CO (stereo unspecified)
inactive: Potency (C33A) | Potency (CAOV3) | Potency (CASKI) | Potency (Es-2) | Potency (HeLa) | Potency (Hek293T) | Potency (JEG-3) | Potency (OV90) | Potency (PA-1) | Potency (SKOV3) | Potency (Tov-21-G) | Potency (Tov112D)

COC(=O)C(Cc1ccc(OCCn2c(=O)sc3cc(C(=O)c4ccccc4)ccc32)cc1)C(=O)OC
inactive: Potency (C33A) | Potency (CAOV3) | Potency (CASKI) | Potency (Es-2) | Potency (HeLa) | Potency (Hek293T) | Potency (JEG-3) | Potency (OV90) | Potency (PA-1) | Potency (SKOV3) | Potency (Tov-21-G) | Potency (Tov112D)

C[C@H]1CC[C@@]2(OC1)O[C@H]1CC3[C@@H]4CC[C@@H]5C[C@@H](O[C@@H]6O[C@H](CO)[C@@H](O[C@@H]7O[C@H](CO[C@@H]8OC[C@@H](O)[C@H](O)[C@H]8O)[C@@H](O[C@@H]8O[C@H](CO)[C@H](O)[C@H](O)[C@H]8O)[C@H](O)[C@H]7O)[C@H](O)[C@H]6O)CC[C@]5(C)C4CC[C@]3(C)[C@H]1[C@@H]2C (stereo partly specified)
inactive: activity change, negative = cytotoxicity (C33A) -0.589% [at 11.6 µM] | activity change, negative = cytotoxicity (CAOV3) 0.154% [at 11.6 µM] | activity change, negative = cytotoxicity (CASKI) -0.139% [at 11.6 µM] | activity change, negative = cytotoxicity (Es-2) -0.634% [at 11.6 µM] | activity change, negative = cytotoxicity (HeLa) 17.3% [at 11.6 µM] | activity change, negative = cytotoxicity (Hek293T) -0.448% [at 11.6 µM] | activity change, negative = cytotoxicity (JEG-3) -1.5% [at 11.6 µM] | activity change, negative = cytotoxicity (OV90) -9.4% [at 11.6 µM] | activity change, negative = cytotoxicity (PA-1) -0.202% [at 11.6 µM] | activity change, negative = cytotoxicity (SKOV3) 11% [at 11.6 µM] | activity change, negative = cytotoxicity (Tov-21-G) -1.12% [at 11.6 µM] | activity change, negative = cytotoxicity (Tov112D) 3.54% [at 11.6 µM]

CC1(C)CCC2(C(=O)OC3OC(COC4OC(CO)C(O)C(O)C4O)C(O)C(O)C3O)CCC3(C)C(=CCC4C5(C)CCC(OC6OCC(O)C(O)C6O)C(C)(C)C5CCC43C)C2C1O (stereo unspecified)
inactive: activity change, negative = cytotoxicity (C33A) -1.3% [at 11.6 µM] | activity change, negative = cytotoxicity (CAOV3) 1.87% [at 11.6 µM] | activity change, negative = cytotoxicity (CASKI) -6.34% [at 11.6 µM] | activity change, negative = cytotoxicity (Es-2) 5.34% [at 11.6 µM] | activity change, negative = cytotoxicity (HeLa) 20.6% [at 11.6 µM] | activity change, negative = cytotoxicity (Hek293T) -15.1% [at 11.6 µM] | activity change, negative = cytotoxicity (JEG-3) -7.3% [at 11.6 µM] | activity change, negative = cytotoxicity (OV90) -2.98% [at 11.6 µM] | activity change, negative = cytotoxicity (PA-1) -14.1% [at 11.6 µM] | activity change, negative = cytotoxicity (SKOV3) -2.57% [at 11.6 µM] | activity change, negative = cytotoxicity (Tov-21-G) 0.233% [at 11.6 µM] | activity change, negative = cytotoxicity (Tov112D) -9.09% [at 11.6 µM]

COc1c2c(nc3occc13)C(CC=C(C)C)(OC)C(O)CC2 (stereo unspecified)
inactive: Potency (C33A) | Potency (CAOV3) | Potency (CASKI) | Potency (Es-2) | Potency (HeLa) | Potency (Hek293T) | Potency (JEG-3) | Potency (OV90) | Potency (PA-1) | Potency (SKOV3) | Potency (Tov-21-G) | Potency (Tov112D)

O=C(NCc1nc2ccccc2c(=O)n1-c1ccc(F)cc1)Nc1ccc(Cl)c(C(F)(F)F)c1
inactive: Potency (C33A) | Potency (CAOV3) | Potency (CASKI) | Potency (Es-2) | Potency (HeLa) | Potency (Hek293T) | Potency (JEG-3) | Potency (OV90) | Potency (PA-1) | Potency (SKOV3) | Potency (Tov-21-G) | Potency (Tov112D)

CN1CCN(C2=Nc3ccccc3Nc3ccc(Cl)cc32)CC1
inactive: Potency (C33A) | Potency (CAOV3) | Potency (CASKI) | Potency (Es-2) | Potency (HeLa) | Potency (Hek293T) | Potency (JEG-3) | Potency (OV90) | Potency (PA-1) | Potency (SKOV3) | Potency (Tov-21-G) | Potency (Tov112D)

C=C[C@]1(C)C[C@H](O)[C@H]2C(=C)C(=O)O[C@@H]2[C@H]1C(=C)CO
inactive: Potency (C33A) | Potency (CAOV3) | Potency (CASKI) | Potency (Es-2) | Potency (HeLa) | Potency (Hek293T) | Potency (JEG-3) | Potency (OV90) | Potency (PA-1) | Potency (SKOV3) | Potency (Tov-21-G) | Potency (Tov112D)

CCCCCc1ccc(/C=C/C(=O)Nc2cc(Cl)ccc2C(=O)O)cc1
inactive: Potency (C33A) | Potency (CAOV3) | Potency (CASKI) | Potency (Es-2) | Potency (HeLa) | Potency (Hek293T) | Potency (JEG-3) | Potency (OV90) | Potency (PA-1) | Potency (SKOV3) | Potency (Tov-21-G) | Potency (Tov112D)
